Source: PubChem BioAssay
Rows were chosen to be rich in hits. Some 21% of all compounds tested hit in one or more screens of this group.
Pf growth 96h: inhibits malaria parasite growth, 96 h; P. falciparum luciferase reporter growth, 96 h; Potency, µM (top dose mostly 28.7 µM), without a hit: at the top dose activity change, negative = inhibition, usual class: inhibitors; actives 6.9% (n = 320,000); also: potency is read from the fitted curve at half-maximal effect; % is scaled to controls: 0 for no effect and ±100 for the full control effect
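Two parasite generations (96 h, 37 C, 5% CO2) of compound exposure in infected erythrocytes (0.05% parasitemia, 2% hematocrit). Luciferase-reporter P. falciparum; decreased luminescence indicates inhibited growth, aimed at apicoplast-acting delayed death.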
Shiga inhibitor: inhibitors of Shiga toxin in Vero cells; Vero cells, Shiga toxin protein synthesis inhibition reporter; inhibition, % at 38.7 µM; actives 9.2% (n = 290,000); in the data active = inhibition mostly above about 28%, no sharp cut-off; inactive = mostly below about 43%; also: 0% is about no effect
HCV inh: inhibitors of hepatitis C virus infection; actives 3.4% (n = 340,000); Potency, µM (top dose mostly 41.8 µM), without a hit: at the top dose activity change, negative = inhibition, hits mostly inhibitors; AID 651820; Huh7.5.1 HCVcc-Cre infection, luciferase reporter, 44 h; also: potency is read from the fitted curve at half-maximal effect; % is scaled to controls: 0 for no effect and ±100 for the full control effect
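Antiviral activity was scored by luciferase reporter output from cells infected with HCVcc-Cre (~0.5 moi) in presence of compound, 44 h infection period, cells seeded 1,000/well 4 h prior.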
Pf growth 48h: P. falciparum growth inhibition at 48 hours (one generation). P. falciparum luciferase growth in erythrocytes, 48 h. Potency, µM (highest dose often 28.7 µM), for inactives: at the highest dose activity change, negative = inhibition, hits mostly inhibitors. actives 5.9% (n = 310,000); also: potency is read from the fitted curve at half-maximal effect; % is scaled to controls: 0 for no effect and ±100 for the full control effect
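Luciferase-expressing parasites in RBCs, 2% Hct / 0.1% parasitemia final; RPMI 1640 + 0.5% Albumax; 37 C, 5% CO2, one generation; luminescence read-out, lower signal = inhibition.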
CHX counter: counter-screen hit for Shiga toxin inhibitors, cycloheximide; actives 12% (n = 300,000); max response, %; cell reporter, cycloheximide protein synthesis inhibition counterscreen; in the data active = max response mostly above about 13%, no sharp cut-off; inactive = mostly below about 14%; also: read at 38.3 µM for the half of the compounds with a filed dose; 0% is about no effect
AMA1 RON2 block: AMA1-RON2 (P. falciparum) interaction inhibition | AlphaScreen AMA1-biotinylated RON2 peptide binding | AID 720542 | actives 0.2% (n = 360,000) | Potency, µM (series often up to 58.2 µM), for inactives: at the top dose activity change, negative = inhibition, hits mostly inhibitors;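 also: potency is read from the fitted curve at half-maximal effect; 0% = vehicle wells and -100% = peptide control; nearly all actives have a fitted effect of over 45% in size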
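AMA1 (3D7) with his tag at 25 nM final met compounds first, then biotinylated RON2 peptide at 25 nM; detection used donor plus acceptor beads, 10 µg/mL apiece, read by AlphaScreen after 30 min at room temperature.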
* marks the source's active call; other numbers are inactive results; ? = inconclusive; . = no result given; [ ] = remark or other dose. Unless noted, calls follow the shape of the dose curve; as a rule, active = well fitted curve in the direction sought with a large enough effect; inconclusive = small, poorly fitted or top-dose-only effect, or another doubt; inactive = no such curve, though single readings can be large; an effect the other way counts as inactive or inconclusive.

SMILES | Pf growth 96h | Shiga inhibitor | HCV inh | Pf growth 48h | CHX counter | AMA1 RON2 block
CC(C)c1ccc(NC2CCCN(C(=O)CSc3nncn3C)C2)cc1 (configuration not stated) | 40% | -2 | ? | 9% | 7 | -9%
O=C(NCc1ccccc1Cl)c1nnc(CS(=O)(=O)c2ccccc2)o1 | 19% | -3 | 1% | 5.2µM* | 0 | 8%
Cc1ccccc1OCC(=O)Nc1ccncc1 | -43% | 40 | ? | -2% | 2 | 10%
O=c1c2[nH]c3ccc(Br)cc3c2ncn1Cc1ccncc1 | 37% | 67 | 20% | 0% | 6 | 0%
O=C(c1ccccc1)c1c[nH]c(C(=O)NNc2ccccc2)c1 | -11% | 21 | -11% | -14% | -2 | ?
O=C(Nc1cccc2cccnc12)OCc1ccccc1 | . | 50 | . | . | 30* | .
c1ccc(Nc2nc(-c3cccnc3)cs2)nc1 | 20% | 104* | ? | 217% | 57* | -7%
Cc1ccc(S(=O)(=O)N(C)C)cc1-n1c(SCC(=O)Nc2ccccc2)nc2ccccc2c1=O | ? | -5 | ? | ? | -3 | -2%
O=C(CSc1ncnc2c1cnn2-c1ccc(F)cc1)NC1CCCC1 | 36% | 19 | 6.3µM* | 49% | -3 | 54%
O=C(c1ccccc1)c1cccs1 | -16% | 33 | 2% | 52% | 6 | -14%
CC(C)CCSc1nc(N2CCOCC2)c2c(c1C#N)CC(C)(C)OC2 | 3% | -21 | ? | 9.3µM* | -8 | -3%
O=C(C1=C[C@@H](c2coc3ccccc3c2=O)C[C@@H](OCc2ccc(CO)cc2)O1)N1CCN(Cc2ccc3c(c2)OCO3)CC1 | ? | 11 | ? | ? | 5 | 7%
Cc1ccc(OCC(=O)NC2=NCCS2)cc1 | -1% | 8 | 12% | 66% | 25* | ?
CCn1cc(C(=O)NN)c(=O)c2cc(F)c(N3CCN(C)CC3)cc21 | 12µM* | -7 | -15% | ? | -1 | 68%
CCOC(=O)C1CCCN(c2ncnc3c2oc2ccccc23)C1 (configuration not stated) | 56% | 47 | 5% | 49% | 17* | -1%
CCOC(=O)c1c[nH]n(-c2ccccc2)c1=O | 12% | 30* | 16% | 34% | 20 | 5%
CC(=O)Nc1ccccc1C(=O)C(=O)Nc1ccc(C)c(C)c1 | -7% | 40* | -8% | 194% | 40* | -5%
CCOc1ncccc1C(=O)NCCc1ccc(Cl)cc1 | -16% | 1 | 20% | -13%[0.00184 µM] | 2 | 29%
Cc1ccc(N/N=C2\CS(=O)(=O)N(C)c3ccsc32)cc1 | ? | 66* | 18% | ? | 51* | ?
C=CCn1c(C)cc(C(=O)COC(=O)/C=C/c2c(C)nn(C3CCS(=O)(=O)C3)c2Cl)c1C (configuration not stated) | ? | . | -16% | ? | . | -14%
COc1ccc(N=Cc2oc3ccc4ccccc4c3c2O)cc1 | 154% | 72* | 5% | 160% | 50* | -22%
COc1ccc(CCC(=O)NCC23CC4CC(CC(C4)C2)C3)cc1 | -10% | -19 | 13% | -10% | 15* | 3%
CC1CCN(CCC(=O)Nc2ccc(F)c(F)c2)CC1 | 0% | -3 | -6% | 13% | 8 | -3%
O=C(Nc1ccc2nc3n(c(=O)c2c1)CCCCC3)c1ccccn1 | -35% | 59* | -5% | 1% | 36* | 98%
CS(=O)(=O)c1ccc(NC(=O)c2cccc(S(=O)(=O)N3CCN(Cc4ccccc4)CC3)c2)cc1 | 9.3µM* | -8 | 10µM* | ? | -3 | -10%
SMILES | Pf growth 96h | Shiga inhibitor | HCV inh | Pf growth 48h | CHX counter | AMA1 RON2 block
Cc1ccc(Nc2nc(C(=O)N3CCC(C(=O)NC(C)C)CC3)cs2)cc1 | -23% | 17 | -3% | 12% | 17* | -5%
C/C(=N/NC(=O)c1cccs1)c1c(C)[nH]n(-c2nc3ccccc3s2)c1=O | -39% | 20 | -16% | 92% | 11 | 70%
CC(=O)c1cccc(-c2ccnc3c2CC(C(=O)Nc2cccc(Oc4ccccc4)c2)O3)c1 (configuration not stated) | . | . | . | . | . | -1%
OC(CNCc1cccc(Br)c1)c1ccccc1 (configuration not stated) | 10µM* | -5 | 10% | 3.7µM* | 2 | -5%
CC(C)(C)c1ccc(OCCN2CCCC2)cc1 | ? | 21 | 0% | -22% | 6 | -11%
CC(C)(O)C#Cc1ccc(C(=O)NC2CCCCC2)s1 | 19% | 74* | ? | -12% | 27* | 5%
COc1ccc(C=C(C#N)C(=O)c2ccccc2)cc1 | . | . | . | . | . | 4%
Cc1ccc(Oc2cc([N+](=O)[O-])cc3c2C(=O)Nc2ccccc2O3)cc1 | 44% | -4 | 13µM* | ? | 12 | -11%
Cc1c(C(C)NC(=O)c2ccc3nc(Cc4ccccc4F)oc3c2)cnn1C (configuration not stated) | ? | 36* | -28% | 13% | 34* | 11%
CC(=O)/C=C1\OCc2cc(OCc3ccccc3)ccc21 | . | . | . | . | . | -10%
CC(C)(C)OC(=O)CNC(=O)c1[nH]cnc1C(=O)NC1CCN(C(=O)OC(C)(C)C)CC1 | ? | -13 | -3% | ? | -5 | 50%
CSC1=NS(=O)(=O)c2c(C)nn(C)c2S1 | -40% | 2 | -2% | -8% | 0 | 14%
CCOC(=O)/C(=N/Nc1ccccc1)c1csc(Nc2ccccc2)n1 | ? | -5 | ? | . | -1 | -12%
CC1CCCCN1S(=O)(=O)c1ccc(NC(=O)c2cccc(-n3cnnn3)c2)cc1 (configuration not stated) | ? | 28 | ? | 9.3µM* | 10 | -5%
CN1C(=O)NC(c2ccc(Cl)cc2)C2=C1CC(C)(C)CC2=O (configuration not stated) | ? | -15 | 17% | 3%[0.00184 µM] | -7 | 3%
O=c1oc(Nc2ccc(F)cc2)nc2ccccc12 | ? | 81* | -7% | 15% | 17* | -1%
O=C(N/N=C/C(Br)=C/c1ccccc1)c1n[nH]c2c1CCC2 | . | 145* | ? | -29% | 42* | 48%
O=C(NCCc1ccc(F)cc1)N[C@@H](Cc1ccccc1)C(=O)O | 15% | 22 | 2% | 12% | -2 | -13%
CCCCc1cc(=O)oc2cc(OC(C)C(=O)NCCN3CCOCC3)c(Cl)cc12 (configuration not stated) | ? | -4 | 5% | -9% | -3 | 2%
CCOc1ccc(C(=O)NCc2ccco2)cc1 | 13% | 63* | 22% | . | 41* | 5%
O=C(Nc1ccc2c(c1)OCCO2)c1cccc(C(=O)Nc2ccc3c(c2)OCCO3)c1 | 15% | 37* | -3% | 49% | 34* | -8%
Cc1ccc(OCCn2c(C)nc3ccccc32)cc1 | -20% | . | ? | ? | 1 | 6%
O=C1CN(C(=O)COC(=O)c2ccccc2NC(=O)c2ccco2)c2ccccc2N1 | 13µM* | -7 | 4% | -10% | -1 | -3%
O=C(c1ccc2ncsc2c1)N1CCN(c2nc3ccccc3s2)CC1 | 0% | -10 | 5.6µM* | -15% | -3 | 20%
O=C(NC(=S)Nc1cccc(C(F)(F)F)c1)c1csnn1 | 15% | -3 | -6% | 3% | -1 | 102%
O=C(Nc1cccc(Cl)c1)Nc1cc(S(=O)(=O)N2CCCCC2)ccc1Cl | 2.9µM* | -12 | 11µM* | ? | 7 | -10%
